Measured values published in PubChem BioAssay.
Values joined by “and” are separate entries in the source; they are usually repeats but may differ in a detail not shown here. Equal entries are not always repeated. Active and inactive are the calls of the source.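 How the source made its calls, unless noted: active means thallium flux through the channel raised or lowered by more than 3 SD from vehicle-only wells, actives on both sides; inactive means the rest.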

Tests used:
[1] = test system: Hepatitis C virus NS3 helicase; assay: blockers of NS3h binding to DNA – biochemical, fluorescence polarization, NIH Clinical Collection, primary screen (AID 743270; call rule not given here); details: NS3 helicase binding to Cy5-dT15 DNA, stronger effect = higher value, concentration not given here
[2] = target: Single-stranded DNA-binding protein (Escherichia coli (strain K12)) (UniProt P0AGE0); assay: SSB-ssDNA binding inhibitors – biochemical, fluorescence polarization, NIH Clinical Collection, counter-screen for HCV NS3 helicase inhibitor project (AID 743271; in the data active means inhibition above about 28%); details: E. coli SSB-DNA binding, stronger effect = higher value, concentration not given here
[3] = compounds distorting NS3 helicase fluorescence signal – biochemical, NIH Clinical Collection, artefact control for HCV NS3 helicase inhibitor project (AID 743272; call rule not given here;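 further: HCV NS3 helicase with a Cy5 labelled single stranded DNA probe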); details: fluorescence interference counterscreen, HCV NS3 helicase assay; stronger effect = lower value
[4] = Wnt pathway potentiators raising nuclear beta-catenin – imaging, WNT3A-conditioned medium, mouse C2C12, NPC library, primary screen (AID 1117326; in the data active means nuclear beta-catenin stimulation mostly above about 4.2%, no sharp cut-off; inactive means mostly below about 10%); details: stronger effect = higher value
[5] = stimulators of insulin release from INS-1E, primary screen, cell-based, 5 mM glucose, NPC library (AID 1117329;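 active means compound raises insulin release from rat beta cells at 5 mM glucose, no numeric limit stated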); details: rat INS-1E insulin secretion, at 10 µM, stronger effect = higher value
[6] = growth inhibition of GSK3B-pretreated HCT116 cells – cell-based, CellTiter-Glo, 0.2 to 20 µM (AID 1117336;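 active means compounds lowering colon cancer cell viability after pretreatment blocking the GSK3B kinase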); details: HCT116 viability after GSK3B inhibitor, at 20 µM, stronger effect = higher value
[7] = inhibition of endothelial tube formation, primary screen, imaging, VEGF stimulated, CD31 staining, tube area, NPC library (AID 1117340;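 active means compound that reduces growth-factor-driven endothelial tube area in a mixed cell culture, no cutoff stated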); details: VEGF-stimulated ADSC/ECFC co-culture, at 10 µM, stronger effect = higher value
[8] = GLP1 release stimulators, primary, NCI-H716, NPC library (AID 1117341;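 active means compound raises GLP1 secretion from the human gut endocrine cells, with no numeric limit stated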); details: NCI-H716 cells, at 10 µM, stronger effect = higher value
[9] = HCT116 colon cancer cell growth inhibition, primary screen, CellTiter-Glo luminescence, NPC library (AID 1117342;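 active means compounds that lower survival of HCT116 colon cancer cells in the luminescence readout, no numeric limit stated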); details: at 20 µM (top of the series)
[10] = reduced SW480 viability measured with CellTiter-Glo, NPC library, primary (AID 1117343;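 active means compounds that lower viability of the colon cancer cells in the luminescence readout, with no numeric limit stated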); details: CellTiter-Glo luminescence; at 20 µM (top of the series)
[11] = NPC library primary testing for decreased DLD-1 cell viability via CellTiter-Glo (AID 1117346;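 active means compounds that lower survival of DLD-1 colon cancer cells in the luminescence readout, no cutoff given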); details: DLD-1 viability, CellTiter-Glo luminescence; at 20 µM (top of the series)
[12] = target: 6-phosphogluconate dehydrogenase, decarboxylating (Homo sapiens) (UniProt P52209); assay: inhibition of human phosphogluconate dehydrogenase – biochemical, recombinant enzyme, NADPH absorbance, primary screen (AID 1159550;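 active means at least 20% inhibition of 6-phosphogluconate dehydrogenase activity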); details: recombinant 6PGD, NADPH absorbance 341 nm; at 10 µM; stronger effect = higher value
Sequence of 6-phosphogluconate dehydrogenase, decarboxylating (Homo sapiens) (P52209 whole entry, looked up): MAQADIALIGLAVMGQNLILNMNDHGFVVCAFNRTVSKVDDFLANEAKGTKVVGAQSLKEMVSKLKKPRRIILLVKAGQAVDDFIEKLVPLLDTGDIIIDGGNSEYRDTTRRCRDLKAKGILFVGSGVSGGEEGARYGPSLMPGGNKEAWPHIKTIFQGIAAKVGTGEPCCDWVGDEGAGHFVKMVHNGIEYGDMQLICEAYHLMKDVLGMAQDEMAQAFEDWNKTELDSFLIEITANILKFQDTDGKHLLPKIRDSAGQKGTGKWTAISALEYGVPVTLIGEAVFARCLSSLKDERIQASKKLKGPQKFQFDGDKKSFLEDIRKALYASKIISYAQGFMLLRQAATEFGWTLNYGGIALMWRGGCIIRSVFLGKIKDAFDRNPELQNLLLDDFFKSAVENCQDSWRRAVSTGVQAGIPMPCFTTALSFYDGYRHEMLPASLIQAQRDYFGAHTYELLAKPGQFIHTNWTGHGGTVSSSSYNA

[13] = EMT-state selective cytotoxicity in co-culture – imaging, PC-3E GFP, TEM4-18 mCherry, primary screen (AID 1345086;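 active means compounds killing one labelled cell type while sparing the other, by normalised counts and ratio limits, not self-fluorescent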;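 on all read-outs here: cells exposed to compound for 72 h before imaging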;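 on red/green cell ratio (normalised): normalised mesenchymal count divided by normalised epithelial count so high means epithelial killing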); details: PC-3E GFP / TEM4-18 mCherry co-culture, imaging cell counts, at 1 µM; for red/green cell ratio (normalised): actives lie on both sides, counts scaled to control wells, 1 = unselective
[14] = viability loss with induced miR-34 in A549 – imaging, A549 dox-inducible miR-34, nuclei and caspase counts, primary screen (AID 1347080;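 active means compounds whose cell count with miR-34 switched on is under 0.7 times the count with it off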); details: A549 miR-34 inducible, Hoechst nuclei count, 48 h
[15] = MELAS cybrid and Rieske KO viability enhancers – cell-based, MELAS cybrids, Rieske KO mouse fibroblasts, CellTiter-Glo, primary screen (AID 1508586;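 active means mean z-score across replicates of 1.96 or higher in either the MELAS or the Rieske mutant cell line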;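 further: z relative to plate mean and SD of compound and empty wells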); details: low glucose
[16] = target: NAD(+) hydrolase SARM1 (Homo sapiens) (UniProt Q6SZW1); assay: blocking NAD cleavage by SARM1 SAM-TIR – cell lysate, NAD-Glo luminescence (AID 1508614;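 active means compound whose remaining NAD level is above about 45 nM, limit read from the data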); details: SAM-TIR HEK293T lysate NADase, at 1 µM, stronger effect = higher value
Sequence of NAD(+) hydrolase SARM1 (Homo sapiens) (Q6SZW1 whole entry, looked up, the tested form may be a part): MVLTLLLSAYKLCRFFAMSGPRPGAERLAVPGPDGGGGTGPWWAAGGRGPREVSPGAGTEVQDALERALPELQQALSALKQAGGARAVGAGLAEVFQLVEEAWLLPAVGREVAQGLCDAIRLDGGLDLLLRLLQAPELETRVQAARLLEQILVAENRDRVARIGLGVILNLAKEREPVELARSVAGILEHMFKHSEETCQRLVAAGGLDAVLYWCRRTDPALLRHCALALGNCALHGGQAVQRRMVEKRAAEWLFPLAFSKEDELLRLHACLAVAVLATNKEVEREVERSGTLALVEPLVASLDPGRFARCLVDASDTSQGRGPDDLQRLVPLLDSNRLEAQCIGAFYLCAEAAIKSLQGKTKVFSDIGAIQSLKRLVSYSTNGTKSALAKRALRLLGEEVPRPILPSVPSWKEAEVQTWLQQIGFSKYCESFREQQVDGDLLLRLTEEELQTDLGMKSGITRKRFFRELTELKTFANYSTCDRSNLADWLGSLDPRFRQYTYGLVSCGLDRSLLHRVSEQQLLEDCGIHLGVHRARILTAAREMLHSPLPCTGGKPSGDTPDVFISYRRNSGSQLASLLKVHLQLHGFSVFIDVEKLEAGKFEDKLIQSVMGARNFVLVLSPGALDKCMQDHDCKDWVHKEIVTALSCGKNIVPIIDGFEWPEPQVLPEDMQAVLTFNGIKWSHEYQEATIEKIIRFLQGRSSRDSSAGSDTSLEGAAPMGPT

[17] = target: Mitogen-activated protein kinase 7 (Homo sapiens) (UniProt Q13164); assay: Gal4-ERK5 driven luciferase induction – cell-based, HTS, primary screen (AID 1508626;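 active means luciferase signal above three times the same-plate solvent-only control wells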;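 further: luciferase driven by Gal4-ERK5 fusion binding five Gal4 sites before minimal TATA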); details: HeLa Gal4-ERK5 transactivation, 18 h, at 5 µM, stronger effect = higher value
Sequence of Mitogen-activated protein kinase 7 (Homo sapiens) (Q13164 whole entry, looked up, the tested form may be a part): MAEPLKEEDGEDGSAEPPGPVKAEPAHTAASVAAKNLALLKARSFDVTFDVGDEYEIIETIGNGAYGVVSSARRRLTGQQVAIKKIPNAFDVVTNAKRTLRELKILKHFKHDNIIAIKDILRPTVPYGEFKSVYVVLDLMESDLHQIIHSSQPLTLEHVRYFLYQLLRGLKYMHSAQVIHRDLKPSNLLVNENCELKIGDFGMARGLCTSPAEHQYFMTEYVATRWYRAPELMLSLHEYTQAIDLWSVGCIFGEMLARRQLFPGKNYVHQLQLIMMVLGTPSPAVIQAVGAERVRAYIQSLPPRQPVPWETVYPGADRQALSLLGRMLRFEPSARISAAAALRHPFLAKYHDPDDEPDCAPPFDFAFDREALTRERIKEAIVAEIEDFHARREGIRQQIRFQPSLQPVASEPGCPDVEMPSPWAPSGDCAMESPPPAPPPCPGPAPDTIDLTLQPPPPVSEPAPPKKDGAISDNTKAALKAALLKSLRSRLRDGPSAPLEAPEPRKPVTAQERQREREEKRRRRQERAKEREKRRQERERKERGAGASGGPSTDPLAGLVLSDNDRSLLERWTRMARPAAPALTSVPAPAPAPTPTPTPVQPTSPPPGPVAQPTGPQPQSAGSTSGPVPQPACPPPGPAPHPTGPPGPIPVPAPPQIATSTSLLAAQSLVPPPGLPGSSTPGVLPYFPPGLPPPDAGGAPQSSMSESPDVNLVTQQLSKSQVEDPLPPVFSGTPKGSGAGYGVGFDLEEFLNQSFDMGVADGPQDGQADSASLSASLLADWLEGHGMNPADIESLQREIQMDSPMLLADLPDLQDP

[18] = test system: F380Y; assay: BK channel mutant inhibitors and activators – cell-based, U2OS BacMam, thallium flux, beta subunits, selectivity assay, profiling panel (AID 1259406); details: U2OS BacMam BK variants, at 30 µM;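 further: initial slope of Thallos dye fluorescence rise after thallium is added; log ratio against the mean of 0.3% DMSO vehicle wells on the same plate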
[19] = test system: F380Y/beta2Delta; assay: as above; details: U2OS BacMam BK variants, at 30 µM
[20] = target: Calcium-activated potassium channel subunit alpha-1 (Homo sapiens) + Leucine-rich repeat-containing protein 26 (Homo sapiens) (UniProt Q12791+Q2I0M4); assay: as above; details: U2OS BacMam BK variants, F380Y/Slo1WT/gamma1, at 30 µM
Sequence of Calcium-activated potassium channel subunit alpha-1 (Homo sapiens) + Leucine-rich repeat-containing protein 26 (Homo sapiens) (Q2I0M4 whole entry, looked up, one chain of several): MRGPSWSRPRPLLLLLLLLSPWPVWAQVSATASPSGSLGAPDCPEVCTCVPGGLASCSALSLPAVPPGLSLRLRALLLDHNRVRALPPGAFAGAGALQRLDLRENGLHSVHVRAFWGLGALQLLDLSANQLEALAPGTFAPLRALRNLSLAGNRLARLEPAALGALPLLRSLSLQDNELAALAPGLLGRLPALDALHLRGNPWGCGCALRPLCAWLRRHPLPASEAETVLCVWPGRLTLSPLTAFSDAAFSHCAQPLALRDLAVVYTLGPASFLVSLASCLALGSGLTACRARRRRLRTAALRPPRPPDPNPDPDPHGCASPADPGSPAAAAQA

[21] = measured here: epithelial PC-3E GFP cell survival
[22] = measured here: mesenchymal TEM4-18 mCherry cell survival
[23] = measured here: relative caspase fold change +Dox/-Dox
[24] = MELAS cybrid survival, CellTiter-Glo 48 h, stronger effect = higher value
[25] = Rieske KO mouse fibroblast survival, CellTiter-Glo 72 h

NCC(=O)CCC(=O)O
0.0439: z-score [15, 25]
-0.9%: nuclear beta-catenin stimulation ([4]; stimulation, at 2 µM)
1.3: normalised cell number [13, 21]
9310 and 7910 and 11200: cell count ([14]; measured here: total cells with miR-34 induction, stronger effect = lower value)
9780 and 8320 and 12900: cell count ([14]; measured here: total cells without miR-34 induction)
1.4: normalised cell number [13, 22]
1.44 and 0.654 and 2.02: fold change [14, 23]
inactive: inhibition [1] -2.27% | inhibition [2] -0.48% | fluorescence ratio [3] 1.02 | nuclear beta-catenin stimulation ([4]; at 10 µM) 0.4% | insulin secretion stimulation [5] 1.9% | viability decrease [6] 26.6% | tube area decrease [7] -10.4% | GLP1 secretion stimulation [8] -1.4% | inhibition of viability [9] 18.9% | viability decrease (inhibition) [10] 19.8% | viability decrease (inhibition) [11] 1% | inhibition [12] -28.8% | red/green cell ratio (normalised) [13] 1.08 | fold change ([14]; stronger effect = lower value, cell number ratio, induced over uninduced) 0.951 and 0.95 and 0.866 | z-score [15, 24] -0.348 | remaining NAD [16] 10 nM | luciferase signal [17] 84 AU | log fold change Tl+ flux [18] -0.035 | log fold change Tl+ flux [19] -0.0239 | log fold change Tl+ flux [20] 0.011

c1ccc2c(c1)CCCC2C1=NCCN1 (centres undefined)
-0.176 and -0.558: z-score [15, 25]
inactive: inhibition [1] -4.09% | inhibition [2] -0.48% | fluorescence ratio [3] 0.93 | nuclear beta-catenin stimulation ([4]; at 10 µM) 4.7% | insulin secretion stimulation [5] -0.4% | viability decrease [6] -30.2% | tube area decrease [7] -9.5% | GLP1 secretion stimulation [8] 0.9% | inhibition of viability [9] 0.6% | viability decrease (inhibition) [10] 11.2% | viability decrease (inhibition) [11] -6.9% | inhibition [12] 19.3% | red/green cell ratio (normalised) [13] 1.32 | z-score [15, 24] -0.281 and -0.833 | remaining NAD [16] 10 nM | luciferase signal [17] 44 AU | log fold change Tl+ flux [18] -0.0277 | log fold change Tl+ flux [19] -0.0151 | log fold change Tl+ flux [20] 0.0123
1.36: normalised cell number [13, 22]
-0.1%: nuclear beta-catenin stimulation ([4]; stimulation, at 2 µM)
1.03: normalised cell number [13, 21]

CCOC(=O)[C@H](CCc1ccccc1)N[C@@H](C)C(=O)N1Cc2ccccc2C[C@H]1C(=O)O
1.12: normalised cell number [13, 22]
0.3%: nuclear beta-catenin stimulation ([4]; stimulation, at 2 µM)
1.45 and 1.07 and 4.39: fold change [14, 23]
-0.486 and -0.81: z-score [15, 25]
1.17: normalised cell number [13, 21]
inactive: inhibition [1] -8.64% | inhibition [2] -0.48% | fluorescence ratio [3] 1.04 | nuclear beta-catenin stimulation ([4]; at 10 µM) 2.5% | insulin secretion stimulation [5] 0.7% | viability decrease [6] -30.1% | tube area decrease [7] -10% | GLP1 secretion stimulation [8] 2.9% | inhibition of viability [9] 3.6% | viability decrease (inhibition) [10] 28.5% | viability decrease (inhibition) [11] 6% | inhibition [12] -10.1% | red/green cell ratio (normalised) [13] 0.95 | z-score [15, 24] 0.64 and 0.208 | remaining NAD [16] 10 nM | luciferase signal [17] 64 AU | log fold change Tl+ flux [18] 0.032 | log fold change Tl+ flux [19] 0.0255 | log fold change Tl+ flux [20] 0.0143
